The list is not random: actives were taken first. Their share in the collection is about 2.2%.
GC-B act = human GC-B receptor activators, primary screen, HEK293 GC-B cells, cGMP TR-FRET, EC30 CNP; AID 1920062, 2024; 0% at EC30 CNP, 100% saturating CNP; activation, % at 10 µM; 370,000 tested, 0.11% active;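 active = activation at 10 µM reaching about 35% in either raw or pattern-adjusted values, limit read from the data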
ADAM17 inh = ADAM17 inhibitors, primary screen, biochemical, QFRET | 370,000 tested, 0.83% active | recombinant ADAM17, EDANS/DABCYL FRET peptide cleavage | AID 720648, 2013 | Disintegrin and metalloproteinase domain-containing protein 17 (Homo sapiens), P78536 | inhibition, % at 6.95 µM;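 active = inhibition above the mean of compounds lying between control limits plus 3 SD, set per campaign, cut at about 8.5% in these data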;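 also: 0% = DMSO-only wells as the low control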
KLK7 zymogen act = proKLK7 zymogen activators, primary screen, biochemical, fluorescence intensity. activation, % at 7 µM. 370,000 tested, 0.9% active. purified proKLK7, EDANS-DABCYL substrate fluorescence; 100% is mature enzyme control, 0% vehicle;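 active = activation above the mean of all tested compounds plus 3 SD, computed per campaign excluding outliers beyond control limits, cut at about 13% in these data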
ADAM10 inh = human ADAM10 inhibitors, primary screen, biochemical, QFRET, HTS. recombinant ADAM10, EDANS/DABCYL FRET peptide cleavage, 3 h. inhibition, % at 7 µM. 370,000 tested, 0.62% active;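 active = inhibition above a per-campaign cutoff equal to the mean of compounds falling between control-based bounds plus 3 SD, cut at about 20% in these data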;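 also: 0% = DMSO wells while the 100% control is not disclosed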
Target sequence (O14672 214-748 limits assumed): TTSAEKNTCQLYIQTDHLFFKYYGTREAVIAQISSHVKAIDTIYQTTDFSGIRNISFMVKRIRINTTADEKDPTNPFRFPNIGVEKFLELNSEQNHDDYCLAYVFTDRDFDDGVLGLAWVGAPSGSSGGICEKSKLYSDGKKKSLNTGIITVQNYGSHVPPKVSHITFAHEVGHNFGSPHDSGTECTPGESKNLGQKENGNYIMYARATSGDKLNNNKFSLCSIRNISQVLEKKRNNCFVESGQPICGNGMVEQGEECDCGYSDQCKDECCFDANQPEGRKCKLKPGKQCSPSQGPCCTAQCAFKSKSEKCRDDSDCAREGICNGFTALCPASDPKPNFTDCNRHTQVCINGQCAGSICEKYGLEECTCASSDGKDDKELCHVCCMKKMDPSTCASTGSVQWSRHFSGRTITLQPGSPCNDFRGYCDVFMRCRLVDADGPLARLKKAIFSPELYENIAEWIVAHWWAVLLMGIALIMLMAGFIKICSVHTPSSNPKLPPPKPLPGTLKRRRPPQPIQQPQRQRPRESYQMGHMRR
NPR1 activator = GC-A stimulated cGMP production enhancers – HEK293 GC-A cells, cGMP TR-FRET, EC30 ANP, primary screen | 0% at EC30 ANP, 100% saturating ANP | activation, % at 10 µM | 370,000 tested, 0.14% active; in the data active = activation above about 40%
ADAM10 counter = ADAM10 inhibitors, counter-screen for ADAM17 exosite inhibitor project, biochemical, FRET, human ADAM10; shares compounds with ADAM17 inh; recombinant ADAM10, EDANS/DABCYL FRET peptide cleavage, 3 h; inhibition, % at 6.95 µM; 2,900 tested, 47% active; AID 743256, 2014;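 active = mean inhibition over the triplicate runs exceeds the activity threshold set in the earlier primary screen, cut at about 20% in these data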;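 also: 0% = DMSO wells and 100% = marimastat wells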
ADAM17 confirm = ADAM17 inhibitors, hit retest, confirmation, biochemical, QFRET peptide cleavage; recombinant ADAM17, EDANS/DABCYL QFRET peptide cleavage; 2,900 tested, 65% active; inhibition, % at 6.95 µM; shares compounds with ADAM17 inh;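 active = mean inhibition across replicates above the hit cutoff set in the primary screen, cut at about 8.5% in these data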;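 also: 0% = DMSO wells and 100% = marimastat wells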
* hit, by the source's call; / = no result shown.

SMILES	GC-B act	ADAM17 inh	KLK7 zymogen act	ADAM10 inh	NPR1 activator	ADAM10 counter	ADAM17 confirm
Clc1ccc2[nH]cc(-c3nnnn3-c3ccccc3)c2c1	-15	8.9*	-1	16	-24	29*	16*
COc1ccc(CN2CCC(CNC(=O)NC(C)C)CC2)cc1	-2	7	0	8	3	/	/
CC(=O)c1cc(-c2ccccc2)n(CC(=O)NCc2ccccc2Cl)c1C	-3	2	0	1	-2	/	/
COc1ccc(CC(=O)N2CCC(Nc3nc4ccccc4n3Cc3ccc(F)cc3)CC2)cc1	-3	11*	1	13	-6	21*	12*
Cc1[nH]c2ccccc2c1C(=O)CSC(=S)N1CCCCC1	0	11*	0	17	7	12	8
Cc1ccc(NC(=O)CN(C)C(=O)/C=C/c2cccc(F)c2)cc1	10	-5	0	0	-2	/	/
CCOc1cc(/C=N/NS(=O)(=O)c2ccccc2)ccc1OS(=O)(=O)c1ccc(C)cc1	-3	3	0	11	-1	/	/
CCOC(=O)CCCc1c[nH]c2ccccc12	1	-4	0	-6	1	/	/
CC1CC(C)CN(CCCNC(=O)CN2C(=O)CSc3ccc(S(=O)(=O)N4CCCCC4)cc32)C1 (stereo not given)	1	10*	0	-1	-2	12	9.8*
O=[N+]([O-])c1ccc(-c2cnc(SC(c3ccccc3)c3ccccc3)[nH]2)cc1	-1	10.0*	-1	17	0	33*	14*
CCc1ccc(C(=O)Nc2cc(S(=O)(=O)N3CCOCC3)ccc2N2CCOCC2)cc1	-1	9.1*	0	6	-1	-4	3
O=C(OCC#CCSc1nnc(-c2cccc3ccccc23)o1)c1ccc(SC(F)(F)F)cc1	1	1	/	-3	-1	/	/
OC(c1ccccc1)(c1ccccc1)C1CCN(CCCOc2ccc(C(F)(F)F)cc2)CC1	-8	11*	1	11	-11	24*	9.8*
O=C(CNS(=O)(=O)c1ccc(Br)s1)N1CCN(c2ccccn2)CC1	-13	-4	0	-8	-11	/	/
O=C(Nc1ccn(Cc2ccccc2F)n1)c1ccc(COc2ccccc2Cl)cc1	5	13*	1	19	23	31*	18*
CCC(C)[C@H]1CNC(=O)C(=O)N1CCc1cccc2ccccc12 (stereo not given in full)	1	-5	-1	-5	-4	/	/
Cc1c(CC(=O)NCCC(C)C)c(=O)oc2cc3c(cc12)CCC(C)(C)O3	0	-72	-4	-185	9	/	/
COc1ccc([C@H]2CC(=O)C=C(/C=C/c3ccccc3)C2)cc1OC	-3	13*	0	13	-4	-2	6
O=C(OCC#CCSc1nnc(-c2cccc3ccccc23)o1)c1ccc(F)cc1F	-2	-1	/	-3	-1	/	/
Cc1ccc(-c2nn3c(C)nnc3s2)cc1NC(=O)c1cccs1	4	12*	0	8	-2	6	7
O=C(CSc1nnc(-c2ccccc2)n1-c1ccc(Cl)cc1)Nc1ccc(OCc2ccccc2)cc1	1	2	1	1	3	/	/
COc1ccc(Cn2cc(COC(=O)NCCc3c[nH]c4ccccc34)nn2)cc1	-6	2	0	6	-3	/	/
CCOC(=O)C1=C(C)N(CCCCCC(=O)O)C(=O)NC1c1ccccc1OC(=O)c1cccs1 (stereo not given)	1	10*	0	5	-4	-1	4
CC1CCC2(CCC(=O)N2CCCO)CC1 (stereo not given)	8	-2	-1	-5	-2	/	/
CN(C)c1ccc(-c2nn3c(-c4ccco4)nnc3s2)cc1	-2	-15	-39	-52	-4	/	/
SMILES	GC-B act	ADAM17 inh	KLK7 zymogen act	ADAM10 inh	NPR1 activator	ADAM10 counter	ADAM17 confirm
COc1ccc(NC(C)C(=O)N/N=C/c2ccccc2OCc2ccc(Br)cc2)cc1 (stereo not given)	-8	14*	1	19	-8	14	20*
CC(C)(C)c1ccc(C(=O)Nc2cc(Cl)ccc2C(=O)O)cc1	-2	1	/	12	-3	/	/
COc1ccccc1OCCCN1CCC(C(O)(c2ccccc2)c2ccccc2)CC1	-11	-4	-1	-10	-20	/	/
CCn1c(CC(=O)Nc2cccc(OC)c2)nnc1SCC(=O)N1CCN(c2ccccc2)CC1	-5	12*	0	4	-2	30*	18*
N=c1c2c(ncn1Cc1ccco1)Oc1c(ccc3ccccc13)C2c1ccccc1 (stereo not given)	-4	9.3*	-4	7	-7	4	8
CCn1c2ccccc2c2cc(NC(=O)COC(=O)c3cccc(F)c3)ccc21	-14	4	0	2	-10	/	/
CCC(C)[C@H](NC(=O)[C@@H]1CSC2c3ccccc3C(=O)N21)C(=O)NCC1CCCO1 (stereo not given in full)	-1	12*	0	1	1	7	3
O=C(OCC#CCSc1nnc(-c2c[nH]c3ccccc23)o1)c1ccc(F)cc1	-8	7	/	18	-5	/	/
CCOc1cc(/C=N/O)cc(Br)c1OCC	1	0	0	3	0	/	/
O=S(=O)(c1ccccc1Cl)N1CCCC1c1nc(-c2ccccc2Cl)no1 (stereo not given)	1	-2	1	-7	3	/	/
